In PubChem BioAssay AID1159580 (chemical genetic matrix, 2015):
Where “and” joins values, the source holds several entries; their conditions need not be identical. Identical values can stand only once. Hit rate of the full screen: of about 5,500 compounds, about 2,000 (36%) were called active. Another 18% or so got no clear call; they are omitted. Rule as the data show it: active = normalized growth mostly below about 0.91 (no sharp cut-off); inconclusive = no clear call, values can overlap the other calls; inactive = mostly above about 0.92. The list shows a part of the results.

Test: chemical genetic growth profiling, strain panel (AID 1159580);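 also: tested at 20 µM; growth read once vehicle control cultures reached saturation at 30 °C; 1 = growth at the plate median or of vehicle wells; lower values mean less growth of the strain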
Settings: S. cerevisiae deletion strains, growth OD

Measured: normalized growth

CC1(C)CC[C@]2(C(=O)O)CC[C@]3(C)C(=CCC4[C@@]5(C)CC[C@@H](O)C(C)(C)C5CC[C@]43C)C2C1 (stereo partly drawn)
active: locus YKL009W, strain mrt4, active compounds read low 1.45 [resistant] | locus YKL068W, active compounds read low 1.21 [resistant] | locus YKL085W, strain MDH1 (second series), active compounds read low 1.09 [resistant] | locus YKL085W, strain MDH1, active compounds read low 1.09 [resistant]
inactive: locus YAL021C, strain ccr4, active compounds read low 1.02 | locus YAL026C, strain drs2, active compounds read low 1.01 | locus YAL030W, strain snc1, active compounds read low 1.03 | locus YBL061C, strain skt5, active compounds read low 1.01 | locus YBR009C, strain hhf1, active compounds read low 0.995 | locus YBR021W, strain FUR4, active compounds read low 1.02 | locus YBR023C, strain chs3, active compounds read low 1.01 | locus YBR171W, strain sec66, active compounds read low 1.05 | locus YBR229C, strain ROT2, active compounds read low 1.01 | locus YBR231C, strain swc5, active compounds read low 1.02 | locus YBR279W, strain paf1, active compounds read low 1.01 | locus YCL011C, strain gbp2, active compounds read low 1.01 | locus YCL016C, strain dcc1, active compounds read low 1.03 | locus YCL029C, strain bik1, active compounds read low 1.01 | locus YCL069W, strain vba3, active compounds read low 1.02 | locus YCR088W, strain abp1, active compounds read low 1.01 | locus YDL005C, strain med2, active compounds read low 1.03 | locus YDL035C, strain GPR1, active compounds read low 1.01 | locus YDL040C, strain nat1, active compounds read low 1.01 | locus YDL074C, strain BRE1, active compounds read low 1.06 | locus YDL101C, strain DUN1, active compounds read low 1.02 | locus YDL134C, strain PPH21, active compounds read low 1.04 | locus YDL185W, strain tfp1, active compounds read low 1.02 | locus YDR001C, strain nth1, active compounds read low 1.01 | locus YDR069C, strain doa4, active compounds read low 1.05 | locus YDR101C, strain arx1, active compounds read low 0.991 | locus YDR137W, strain rgp1, active compounds read low 1.07 | locus YDR150W, strain NUM1, active compounds read low 1.01 | locus YDR159W, strain sac3, active compounds read low 1.04 | locus YDR162C, strain NBP2, active compounds read low 1.05 | locus YDR195W, strain ref2 0.987 | locus YDR297W, strain sur2, active compounds read low 1 | locus YDR318W, strain mcm21, active compounds read low 1.02 | locus YDR334W, strain swr1, active compounds read low 1.03 | locus YDR335W, strain msn5, active compounds read low 1.02 | locus YDR388W, active compounds read low 1.02 | locus YDR392W, strain spt3, active compounds read low 1.03 | locus YDR502C, strain sam2, active compounds read low 1.02 | locus YEL003W, strain gim4, active compounds read low 1.02 | locus YEL037C, strain rad23, active compounds read low 1.01 | locus YEL061C, strain CIN8 (second series), active compounds read low 1 | locus YER015W, strain faa2, active compounds read low 1.01 | locus YER016W, strain bim1, active compounds read low 1.03 | locus YER110C, active compounds read low 1.02 | locus YER111C, strain swi4, active compounds read low 1.01 | locus YER155C, strain BEM2 (second series), active compounds read low 1.02 | locus YER155C, strain BEM2, active compounds read low 1.01 | locus YER167W, strain BCK2, active compounds read low 1.01 | locus YFR010W, strain ubp6, active compounds read low 1.01 | locus YGL078C, strain dbp3, active compounds read low 1.04 | locus YGL086W, strain mad1, active compounds read low 1.03 | locus YGL167C, strain pmr1, active compounds read low 1.03 | locus YGL173C, strain kem1, active compounds read low 1.02 | locus YGL227W, strain vid30, active compounds read low 1.01 | locus YGL240W, strain doc1, active compounds read low 1.03 | locus YGL248W, strain PDE1, active compounds read low 1.02 | locus YGL253W, strain hxk2, active compounds read low 1.01 | locus YGR135W, strain pre9, active compounds read low 1.02 | locus YGR229C, strain SMI1, active compounds read low 1.05 | locus YGR252W, strain gcn5, active compounds read low 0.944 | locus YHR013C, strain ard1, active compounds read low 1.04 | locus YHR027C, strain rpn1, active compounds read low 1.02 | locus YHR030C, strain SLT2, active compounds read low 1.01 and 1.02 | locus YHR079C, strain IRE1 (second series), active compounds read low 1.01 | locus YHR079C, strain IRE1, active compounds read low 1.05 | locus YHR094C, strain hxt1, active compounds read low 1.01 | locus YHR129C, strain ARP1, active compounds read low 1.01 | locus YHR142W, strain chs7, active compounds read low 1.02 | locus YHR200W, strain rpn10, active compounds read low 1.01 | locus YIL066C, strain RNR3, active compounds read low 1.03 | locus YIL073C, strain SPO22, active compounds read low 1.05 | locus YIL125W, strain kgd1, active compounds read low 1.01 | locus YJL092W, strain hpr5, active compounds read low 1.02 | locus YJL095W, strain BCK1 (second series), active compounds read low 1.03 | locus YJL095W, strain BCK1, active compounds read low 1.05 and 1.02 | locus YJL115W, strain asf1, active compounds read low 1.01 | locus YJL129C, strain trk1, active compounds read low 1.04 | locus YJL134W, strain LCB3, active compounds read low 1.01 | locus YJL154C, strain vps35, active compounds read low 1.01 | locus YJL164C, strain tpk1, active compounds read low 1.02 | locus YJL166W, strain qcr8, active compounds read low 1.02 | locus YJL168C, strain set2, active compounds read low 1.02 | locus YJL187C, strain SWE1 (second series), active compounds read low 1.04 | locus YJR043C, strain POL32, active compounds read low 1 | locus YJR066W, strain TOR1, active compounds read low 0.982 | locus YKL160W, strain elf1, active compounds read low 1.02 | locus YKL190W, strain CNB1, active compounds read low 1.02 | locus YKR001C, strain vps1, active compounds read low 0.993 | locus YKR026C, strain gcn3, active compounds read low 1.02 | locus YKR091W, strain srl3, active compounds read low 1.02 | locus YLL001W, strain dnm1, active compounds read low 1.01 | locus YLL026W, active compounds read low 1.02 | locus YLL041C, strain sdh2, active compounds read low 1.02 | locus YLR027C, strain aat2, active compounds read low 1.01 | locus YLR039C, strain RIC1, active compounds read low 1.11 | locus YLR058C, strain SHM2, active compounds read low 1.02 | locus YLR102C, strain apc9, active compounds read low 1.02 | locus YLR113W, strain HOG1, active compounds read low 0.951 | locus YLR221C, strain rsa3, active compounds read low 1 | locus YLR258W, strain gsy2, active compounds read low 1.01 | locus YLR262C, strain YPT6 (second series), active compounds read low 0.984 | locus YLR262C, strain YPT6, active compounds read low 1.1 | locus YLR268W, strain sec22, active compounds read low 0.986 | locus YLR320W, strain mms22, active compounds read low 1.01 | locus YLR342W, strain FKS1 (second series), active compounds read low 0.964 | locus YLR342W, strain FKS1, active compounds read low 1.01 | locus YLR357W, strain rsc2, active compounds read low 1.03 | locus YLR370C, strain arc18, active compounds read low 1 | locus YLR371W, strain rom2, active compounds read low 0.992 | locus YLR384C, strain iki3, active compounds read low 1.02 | locus YLR418C, strain cdc73, active compounds read low 1.09 | locus YML016C, strain PPZ1, active compounds read low 1.01 | locus YML032C, strain rad52, active compounds read low 0.991 | locus YML120C, strain ndi1, active compounds read low 1.01 | locus YML124C, strain tub3, active compounds read low 1.01 | locus YMR058W, strain fet3, active compounds read low 1.02 | locus YMR078C, strain ctf18, active compounds read low 1.02 | locus YMR125W, strain sto1, active compounds read low 1.04 | locus YMR129W, active compounds read low 1.01 | locus YMR205C, strain PFK2, active compounds read low 1.03 | locus YMR223W, strain ubp8, active compounds read low 1.02 | locus YMR231W, strain pep5, active compounds read low 1.02 | locus YMR307W, strain GAS1, active compounds read low 0.976 | locus YNL067W, strain RPL9B, active compounds read low 1.05 | locus YNL071W, strain lat1, active compounds read low 1 | locus YNL128W, strain TEP1, active compounds read low 1.03 | locus YNL183C, strain NPR1, active compounds read low 0.994 | locus YNL209W, strain ssb2, active compounds read low 1.01 | locus YNL233W, strain BNI4, active compounds read low 1.03 | locus YNL248C, strain rpa49, active compounds read low 1.01 | locus YNL250W, strain rad50, active compounds read low 1.04 | locus YNL271C, strain bni1, active compounds read low 1.03 | locus YNL298W, strain CLA4, active compounds read low 1.07 | locus YNL307C, strain MCK1, active compounds read low 1.03 | locus YNL322C, strain KRE1 (second series), active compounds read low 1.04 | locus YNR049C, strain mso1, active compounds read low 1.02 | locus YNR052C, strain pop2, active compounds read low 1.03 | locus YOL012C, strain htz1 1.33 | locus YOL147C, strain pex11, active compounds read low 1 | locus YOR001W, strain rrp6, active compounds read low 1.02 | locus YOR061W, strain CKA2, active compounds read low 1.02 | locus YOR069W, strain VPS5, active compounds read low 1.02 | locus YOR070C, strain gyp1, active compounds read low 1.03 | locus YOR080W, strain dia2, active compounds read low 1.01 | locus YOR083W, strain WHI5, active compounds read low 1.02 | locus YOR106W, strain vam3, active compounds read low 1.03 | locus YOR136W, strain idh2, active compounds read low 1.01 | locus YOR144C, strain elg1, active compounds read low 1.01 | locus YOR184W, strain ser1, active compounds read low 1.03 | locus YOR231W, strain MKK1, active compounds read low 0.997 | locus YOR265W, strain rbl2, active compounds read low 1.02 | locus YOR270C, strain vph1, active compounds read low 0.997 | locus YOR290C, strain snf2, active compounds read low 1.02 | locus YOR316C, strain cot1, active compounds read low 1.01 | locus YPL051W, strain arl3, active compounds read low 1 | locus YPL078C, strain atp4, active compounds read low 1.04 | locus YPL106C, strain sse1, active compounds read low 1.03 | locus YPL240C, strain hsp82, active compounds read low 1.01 | locus YPL256C, strain CLN2, active compounds read low 1.05 | locus YPR119W, strain clb2, active compounds read low 1.01 | locus YPR141C, strain kar3, active compounds read low 1.02 | locus YPR163C, strain tif3, active compounds read low 1.02 | locus YPR167C, strain met16, active compounds read low 1.03 | strain wtn01, active compounds read low 1
